Screening data as filed in PubChem.
Only some compounds are listed: those with a hit (about 18% of all), similar ones and a draw of the others.
HepG2 viability – qHTS for Inhibitors of TGF-b: Cytotox Counterscreen | 0.76% of 410,000 active | Potency, µM (doses to about 46.1 µM), for inactives: top-dose activity change, negative = cytotoxicity, actives largely listed as cytotoxic | HepG2 CAGA-GFP viability, ATP luminescence, 18 h; further: potency means the concentration at half of the fitted maximal effect
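CellTiter-Glo luminescence gave cytotoxicity after 18 hours at 37 degrees C. The cells were HepG2 CAGA-GFP in 1% FBS DMEM, stimulated with 500 pg/mL TGF-beta after compound addition. %Activity was normalised to no-cell wells (complete cell-killing) and DMSO (no toxicity), and curves were fitted and classified.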
TGFb inhibitor – qHTS for Inhibitors of TGF-b; HepG2 CAGA-GFP TGF-b/SMAD3 reporter, GFP fluorescence, 18 h; TGF-beta stimulated, 500 pg/mL final; Potency, µM (titrated, usually from 46.1 µM), for the others: at the highest dose activity, negative = inhibition, hits mostly inhibitors; 1.2% of 410,000 active; further: potency means the concentration at half of the fitted maximal effect; on the % scale 0 is the no-effect control and ±100 the full control effect; nearly all actives have a fitted effect of over 65% in size
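First, reporter cells (HEPG2 CAGA-GFP) rested 2 h at 37 degrees C. Next, compounds were pinned in and TGF-beta added to 500 pg/mL final. After 18 h, GFP was imaged per cell and summed per well.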
DT40 TDP1 CPT – qHTS for Inhibitors of human tyrosyl-DNA phosphodiesterase 1 (TDP1): qHTS in cells in presence of CPT | chicken DT40 Tdp1-/-;hTDP1 cells + 20 nM CPT, ATP luminescence, 48 h | Potency, µM (titrated, usually from 46.2 µM), for the others: at the top dose activity change, negative = growth inhibition, usual class: inhibitors | 12% of 420,000 active | AID 686979, 2013; further: potency means the concentration at half of the fitted maximal effect; on the % scale 0 is the no-effect control and ±100 the full control effect; nearly all actives have a fitted effect of over 55% in size
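Chicken DT40 Tdp1-/- cells stably complemented with human TDP1 were seeded at 400 cells/well in medium containing 20 nM camptothecin, exposed to pin-transferred compounds, and grown at 37 °C for at least 48 hr. Viability was read as ATP luminescence.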
TDP1 inh – qHTS Assay for Inhibitors of Tyrosyl-DNA Phosphodiesterase (TDP1) | Potency, µM (doses to about 130 µM), for the others: at the highest dose activity change, negative = inhibition, most hits filed as inhibitors | AID 485290, 2010 | Tyrosyl-DNA phosphodiesterase 1 (Homo sapiens), Q9NUW8 | 0.28% of 350,000 active | recombinant TDP1, AlphaScreen DNA substrate cleavage; further: potency means the concentration at half of the fitted maximal effect; on the % scale 0 is the no-effect control and ±100 the full control effect; nearly all actives have a fitted effect of over 40% in size
Target sequence (Q9NUW8 whole entry, looked up): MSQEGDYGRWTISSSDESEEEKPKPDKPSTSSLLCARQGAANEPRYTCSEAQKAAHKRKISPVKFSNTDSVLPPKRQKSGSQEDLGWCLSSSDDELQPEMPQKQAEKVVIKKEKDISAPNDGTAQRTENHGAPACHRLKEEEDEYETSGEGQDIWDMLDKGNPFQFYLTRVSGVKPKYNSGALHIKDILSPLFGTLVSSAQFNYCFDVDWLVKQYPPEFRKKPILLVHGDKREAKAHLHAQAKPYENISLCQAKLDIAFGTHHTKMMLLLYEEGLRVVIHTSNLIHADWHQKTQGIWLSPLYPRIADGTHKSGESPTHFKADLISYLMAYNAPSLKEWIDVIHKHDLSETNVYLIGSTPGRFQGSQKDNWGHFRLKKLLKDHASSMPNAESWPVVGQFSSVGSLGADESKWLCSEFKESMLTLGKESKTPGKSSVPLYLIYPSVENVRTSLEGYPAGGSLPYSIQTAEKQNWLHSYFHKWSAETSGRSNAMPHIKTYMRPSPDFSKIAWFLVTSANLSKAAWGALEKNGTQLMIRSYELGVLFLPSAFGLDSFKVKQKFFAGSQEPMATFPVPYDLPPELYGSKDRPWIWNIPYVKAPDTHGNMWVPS
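AlphaScreen read-out: signal falls as enzyme removes the 3' tyrosine-FITC from a 5'-biotinylated DNA oligo (15 nM, 5 min, RT). Enzyme was E. coli-made recombinant Tdp1 at 1 nM, exposed to compound for 15 min beforehand; beads 10 ug/ml, 10 min.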
TDP1 cell noCPT – qHTS for Inhibitors of human tyrosyl-DNA phosphodiesterase 1 (TDP1): qHTS in cells in absence of CPT. DT40 Tdp1-/- hTDP1 cells, no CPT, ATP luminescence, 48 h. 15% of 420,000 active. Potency, µM (top dose mostly 46.2 µM), without a hit: top-dose activity change, negative = growth inhibition, hits mostly inhibitors; further: potency means the concentration at half of the fitted maximal effect; on the % scale 0 is the no-effect control and ±100 the full control effect; nearly all actives have a fitted effect of over 55% in size
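Luminescent ATP content (CellTiter-Glo) served as the growth readout. Knockout chicken DT40 cells expressing human TDP1 were exposed to compounds without camptothecin for a minimum 48 hr at 37 °C.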
IL1B secr inh – qHTS for Inhibitors of Inflammasome Signaling: IL-1-beta AlphaLISA Primary Screen; THP-1 LPS/ATP IL-1B secretion, AlphaLISA, 16 h; stronger effect = lower value; activity change, % at 57.5 µM; 4.7% of 360,000 active; AID 743279, 2014; in the data active means activity change below about -50%; inconclusive means mostly about -30% to -49%; further: on the % scale 0 is the no-effect control and ±100 the full control effect
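Secreted IL-1B measured by AlphaLISA bead assay after 16 h compound exposure of THP-1 cells; compounds (final up to 57.5 uM) added 1 h before LPS (250 ng/mL) and ATP (1.25 mM) stimulation; lower signal means less secretion.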
Starred values were filed as active, the others as inactive; i = inactive; ? = inconclusive; . = no result shown; [ ] = remark or other dose. Unless noted, the call rests on the fitted dose curve; in most records, active means well fitted curve in the direction sought with a large enough effect; inconclusive means small, poorly fitted or top-dose-only effect, or another doubt; inactive means no such curve, though single readings can be large; an effect the other way counts as inactive or inconclusive.

SMILES	HepG2 viability	TGFb inhibitor	DT40 TDP1 CPT	TDP1 inh	TDP1 cell noCPT	IL1B secr inh
O=C(CSc1nc2nc(-c3cccs3)cc(C(F)(F)F)c2c(=O)[nH]1)C(F)(F)F	-12%	-16%	13µM*	.	?	7
COc1ccc(CCNc2ncnc3c2cnn3-c2ccc(F)cc2)cc1	-18%	-2%	?	3%	?	.
CC1(C(=O)NS(=O)(=O)c2cccs2)CCN1C(=O)C1CCCCC1 (stereo not drawn)	-8%	3%	-11%	.	5%	13
O=C(Cc1cccc(NC(=O)C2CCCN(C(=O)C3CCCC3)C2)c1)Nc1cccc(C(=O)N2CCOCC2)c1 (stereo not drawn)	-3%	-6%	3%	.	-16%	-18
COc1ccc(N2CCN(C(=O)CSc3ccc(C)cc3)CC2)cc1	-20%	0%	-3%	-8%	?	-15
CCc1nc2nc(C)cc(C)n2c1Nc1ccc(OC)cc1	.	.	?	.	18µM*	44
O=C(Nc1ccc(Br)cc1F)c1ccncc1	1%	9%	-10%	-2%	-29%	?
O=c1ccc(-c2ccccc2)nn1Cc1c(F)cccc1Cl	-24%	?	18µM*	2%	?	.
C[C@]12C=CC(=O)C=C1CC[C@@H]1C2[C@@H](O)C[C@@]2(C)C1CC[C@]2(O)C(=O)COC(=O)CCC(=O)O (stereo partly drawn)	-4%	-16%	3%	.	-5%	?
Cc1ccc(OCCC(=O)N(CCC(C)C)c2c(N)n(Cc3ccccc3)c(=O)[nH]c2=O)cc1	5%	-9%	-9%	-6%	21µM*	-1
CC(=O)N1CCc2cc(S(=O)(=O)NCCC(=O)N3CCN(Cc4ccccc4)CC3)ccc21	-19%	3%	?	2%	21µM*	19
O=C(Nc1ccc(C(=O)NCCCN2CCN(c3ccc(F)cc3)CC2)cc1)C1=CSCCO1	-36%	7%	?	3%	?	27
COC(=O)c1ccc(NC(=O)CC2C(=O)N(c3cccc(OC)c3)C(=O)N2C(C)C)cc1 (stereo not drawn)	-5%	0%	-29%	0%	-21%	.
CCOC(=O)C1CCCN(S(=O)(=O)c2csc(C(N)=O)c2)C1 (stereo not drawn)	53%	99%	?	0%	15µM*	.
COc1ccc(OC)c(-c2noc(CSc3nnc(Cc4ccccc4)n3-c3cccc(C)c3)n2)c1	-24%	?	18µM*	9%	23µM*	.
O=C1COc2ccc(-c3cc(-c4ccc(Cl)cc4)c4c(n3)-c3ccccc3OC4)cc2N1	-18%	1%	1µM*	2%	2.3µM*	.
CNC(=O)/C(C#N)=C/c1cccc(Oc2ccccc2)c1	-62%	?	26µM*	1%	23µM*	-102*
CCOc1ccc(S(=O)(=O)N2CCN(C(=O)c3cccn3C)CC2)cc1	-4%	-24%	?	9%	15µM*	-3
Cc1ccc(N2CCC3CC2c2cc(-c4ccc(C(F)(F)F)cc4)ccc23)cc1 (stereo not drawn)	0%	13%	?	.	16µM*	48
CC1=C(C(=O)N(C)C)CC(CC(=O)NCC2CCCCC2)C(=O)N1Cc1ccc(C(C)(C)C)cc1 (stereo not drawn)	-31%	-30%	?	.	16µM*	-22
CC(=O)c1sc(-c2ccccc2)cc1N	17%	10%	32%	3%	-11%	.
CCN1C(=O)c2ccccc2S(=O)(=O)c2ccc(C(=O)NCc3cccnc3)cc21	-3%	7%	-15%	2%	-5%	-4
O=C1CC(N2CCN(c3ccccc3O)CC2)C(=O)N1Cc1ccccc1 (stereo not drawn)	-14%	0%	-18%	6%	?	0
COc1cccc(/C=N/n2c(N)c(S(=O)(=O)c3cccs3)c3nc4ccccc4nc32)c1	-26%	16%	-24%	2%	?	5
COc1cc(NC(=O)Cn2ccn(Cc3ccccc3OC)c(=O)c2=O)cc(OC)c1	1%	-4%	0%	3%	-8%	.
SMILES	HepG2 viability	TGFb inhibitor	DT40 TDP1 CPT	TDP1 inh	TDP1 cell noCPT	IL1B secr inh
Cc1ccc(CSc2nnc(-c3cccc(S(=O)(=O)N4CCOCC4)c3)n2CC(C)C)cc1	-18%	-4%	13µM*	6%	8.2µM*	?
COc1ccc(OCC2c3cc(OC)c(OC)cc3CCN2C(=O)COc2ccc(Cl)cc2Cl)cc1 (stereo not drawn)	-7%	0%	?	5%	16µM*	.
COc1cccc(CN2CC(C(=O)N3CCN(c4ccc(Cl)cc4)CC3)CCC2=O)c1 (stereo not drawn)	11%	-23%	23µM*	5%	21µM*	i
CCOC(=O)c1c(C)[nH]c(C(=O)OC(C)C(=O)Nc2ccccc2OC)c1C (stereo not drawn)	-10%	?	16µM*	5%[56.1 µM]	?	-2
COc1cccc(C(=O)NOCc2ccccc2)c1OC	2%	1%	-23%	0%	0%	-27
Cc1ccc(Cl)cc1N1CCN(C(=O)c2cc3c(=O)n(C)c4ccccc4c3n2C)CC1	6%	4%	18µM*	2%	16µM*	56
Cc1cccc(C)c1OCC(O)CNS(=O)(=O)c1ccccc1C(=O)N1CCCCC1 (stereo not drawn)	-13%	-6%	18µM*	0%	21µM*	12
NC(=O)c1ccsc1NC(=O)COC(=O)c1ccccc1F	2%	-1%	-18%	1%	-24%	-10
CCCn1c(SCC(=O)Nc2nc3c(s2)CCCC3)nc2c1c(=O)n(C)c(=O)n2C	-23%	0%	12µM*	7%	15µM*	16
Cc1nnc(SCC(=O)N2CCC(c3noc4ccc(F)cc34)CC2)s1	-3%	-5%	?	7%	?	-27
CC(C)(C)c1ccc(OCCC(=O)NCC(c2cccs2)N2CCOCC2)cc1 (stereo not drawn)	-28%	-9%	-16%	-3%	?	15
COC(=O)[C@]12CCCCC=C1N(Cc1ccco1)C(=O)[C@H](CC(=O)NCCC(C)C)C2	.	.	?	.	?	-20
Oc1ccc(-c2nc3c4c(ncn3n2)-c2ccccc2CC42CCCC2)cc1	8%	-5%	15µM*	2%	16µM*	-1
O=C1NCCOC(=O)[C@H](Cc2ccc(F)cc2)C/C=C\C[C@@H]1CC(=O)N(CCO)Cc1ccccc1	-4%	?	13µM*	0%	12µM*	5
O=C(C1=C[C@H](c2ccc(C(F)(F)F)cc2)C[C@H](OCCCCO)O1)N1CCN(Cc2ccc3c(c2)OCO3)CC1	-38%	?	?	5%	?	-67*
